These results are taken from PubChem BioAssay (NCATS).

Results filed as inconclusive are left out. Activity calls are given as the source filed them. Unless noted, calls follow the shape of the dose curve; as a rule, active = well fitted curve in the direction sought with a large enough effect; inconclusive = small, poorly fitted or top-dose-only effect, or another doubt; inactive = no such curve, though single readings can be large; an effect the other way counts as inactive or inconclusive.

Experiment [1] addresses Nicotinamide N-methyltransferase (Homo sapiens) (UniProt P40261). In words: Confirmatory Screen for Target Class Profiling of Small Molecule Inhibitors of Methyltransferases (AID 1745852). As to conditions: MTase-Glo luminescence, SAH detection, recombinant enzyme; measured here: NNMT max response; stronger effect = lower value.
Experiment [2] addresses Phenylethanolamine N-methyltransferase (Homo sapiens) (UniProt P11086). The experiment is described as above. As to conditions: MTase-Glo luminescence, SAH detection, recombinant enzyme; measured here: PNMT max response; stronger effect = lower value.
Experiment [3] deals with Glutathione peroxidase 1 (Homo sapiens) (UniProt P07203). The experiment is described as follows: Primary qHTS Assay for Inhibitors of Recombinant Selenoprotein Glutathione Peroxidase 1 (GPX1) (AID 1845191). Also: nearly all actives have a fitted effect of over 65% in size. The conditions noted are these: recombinant GPX1, GR-coupled NADPH fluorescence, 15 min; series mostly up to 48.8 µM. The essentials: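 NADPH consumption tracked by fluorescence at 340/450 nm between t=0 and t=15 min, room temperature. Final mix: 10 nM GPX1, 100 nM glutathione reductase, 1 mM GSH, 0.5 mM NADPH, 0.5 mM cumene hydroperoxide, 0.01% BSA; 30 min compound–enzyme preincubation.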

Experiment [4] deals with Phospholipid hydroperoxide glutathione peroxidase GPX4 (Homo sapiens) (UniProt P36969). The experiment is described as follows: Primary qHTS Assay for Inhibitors of Recombinant Selenoprotein Glutathione Peroxidase 4 (GPX4) (AID 1845192). Also: nearly all actives have a fitted effect of over 65% in size. The conditions noted are these: recombinant GPX4, GR-coupled NADPH fluorescence, 15 min; series mostly up to 50 µM. In outline: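 NADPH consumption followed by fluorescence at 340/450 nm, t=0 and after 15 min at room temperature. Reaction started with cumene hydroperoxide (0.5 mM final) after 30 min compound–GPX4 preincubation; final 200 nM GPX4, 100 nM GR, 1 mM GSH, 0.5 mM NADPH.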

Experiment [5] has as its target Metallo-beta-lactamase type 2 (Klebsiella pneumoniae) (UniProt C7C422). The experiment is described as follows: qHTS to identify inhibitors of the New Delhi Metallo-beta-lactamase (NDM): assay validation screen against the NCATS LOPAC Collection (AID 1794843). Also: potency is read from the fitted curve at half-maximal effect. The conditions noted are these: NDM-1 enzyme, nitrocefin hydrolysis, absorbance 485 nm; series mostly up to 38.4 µM. In outline: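 Nitrocefin hydrolysis (50 uM substrate stock) by NDM-1, 2 nM final, was followed by 485 nm absorbance after compound preincubation; buffer was 50 mM HEPES pH 7.0, 1 uM ZnSO4, 0.01% Tween20.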

A short description of experiment [6]: NCATS anti-infectives library activity on HEK293 viability as a counter-qHTS vs the C. elegans viability qHTS (AID 1745854).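 Also: HEK293 cells exposed to compounds for 24 hr before the viability read; % is scaled to controls: 0 for no effect and ±100 for the full control effect.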 As to conditions: HEK293 viability counter-screen; series mostly up to 83.3 µM. The essentials:
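Counter-screen for cytotoxicity: HEK293, 24 hr, 37C, compounds up to 41.7 uM final (a dilution series, 1:5). Readout CellTiter-Glo luminescence, 10 min RT. Digitonin control, 83.3 uM final.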

The nature of experiment [7]: NCATS anti-infectives library activity on the primary C. elegans qHTS viability assay (AID 1745855; calls by dose curve). The conditions noted are these: C. elegans worm area imaging, day 7; at 41.8 µM (top of the series) unless noted. The essentials: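 GFP read-out by 488 nm laser cytometry at day 0, 3 and 7, gated on object perimeter, area and peak intensity, scored viability of PE254-GFP-FLuc worms exposed to compound in S medium with bacterial capsules at 21 °C.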

The nature of experiment [8]: Viability counterscreen for antagonist of constitutive androstane receptor (CAR) against the NCATS DSHEA and TCM libraries (AID 1794837).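 Also: compound exposure lasted 24 h before viability reading; 0% is about no effect.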 The conditions noted are these: CAR reporter cell line viability counterscreen, qHTS; series mostly up to 40 µM. In outline:
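Cells: HepG2 line carrying CYP2B6 reporter and hCAR, seeded and attached 5 h. Then pin-transferred test substances plus agonist CITCO at 48 uM final; 24 h incubation; fluorogenic viability reagent, 1 h.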

The nature of experiment [9]: Viability counterscreen for agonist of constitutive androstane receptor (CAR) against the NCATS DSHEA and TCM libraries (AID 1794838). Also: 0% is about no effect. The conditions noted are these: HepG2 cell viability counterscreen, CAR agonist assay, co-treated with 0.75 µM CAR antagonist; series mostly up to 40 µM. In outline:
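Cell health was measured as CellTiter-Fluor signal in HepG2-CYP2B6-hCAR cells treated for 24 h with substances alongside the hCAR antagonist PK11195 (0.75 uM final).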

Experiment [10] addresses Nuclear receptor subfamily 1 group I member 3 (Homo sapiens) (UniProt Q14994). In words: Primary qHTS for agonist of constitutive androstane receptor (CAR) against the NCATS DSHEA and TCM libraries (AID 1794839).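 Also: HepG2 cells expressing human CAR with a CYP2B6 reporter plus PK11195 antagonist; luciferase reporter luminescence read with ONE-Glo; 0% is about no effect.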 As to conditions: CAR agonist reporter cells, qHTS luminescence, CAR antagonist co-added at 0.75 µM; series mostly up to 40 µM. In outline: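 qHTS, agonist mode: HepG2-CYP2B6-hCAR, 2,500 cells/well, 5 h attach; cpds + PK11195 0.75 µM final; 24 h, 37 °C, 5% CO2. Readouts: CellTiter-Fluor (405/540 nm), then ONE-Glo luminescence.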

A short description of experiment [11]: HepG2 viability counterscreen (readout 2: ATP content) against the NCATS DSHEA and TCM libraries (AID 1794840). Also: 0% is about no effect. The conditions noted are these: ATP content luminescence; series mostly up to 27.3 µM. In outline:
(§1)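 Same wells read twice: first fluorescence from cleaved GF-AFC substrate (25 uM final, 30 min, 37C) for live-cell protease, then CellTiter-Glo luminescence after 30 min at room temperature for ATP. HepG2 cells were exposed ~24 h to substances.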

A short description of experiment [12]: HepG2 viability counterscreen (readout 1: protease activity) against the NCATS DSHEA and TCM libraries (AID 1794841).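 Also: cells exposed to compounds for about 24 h before the protease read; 0% is about no effect.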 As to conditions: qHTS concentration series; series mostly up to 27.3 µM. In outline:
as §1

For experiment [13], the target named is Cytochrome P450 3A4 (Homo sapiens) (UniProt P08684). The experiment is described as follows: qHTS for inhibitors of CYP3A4 against the NCATS DSHEA and TCM libraries (AID 1919971).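 Also: % is scaled to controls: 0 for no effect and ±100 for the full control effect; inhibition lowers luminescence from luciferin made by CYP3A4.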 As to conditions: recombinant CYP3A4 enzyme activity, luminescence qHTS; series mostly up to 34.1 µM. The essentials:
(§2)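 Concentration-response screening with isoform-matched pro-luciferin substrates. The CYP reaction was initiated by NADPH regenerating solution and ran 30-45 min in darkness at room temperature.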

Experiment [14] deals with Cytochrome P450 2D6 (Homo sapiens) (UniProt P10635). The experiment is described as follows: qHTS for inhibitors of CYP2D6 against the NCATS DSHEA and TCM libraries (AID 1919972). Also: % is scaled to controls: 0 for no effect and ±100 for the full control effect. As to conditions: CYP2D6 enzymatic inhibition, luminescence qHTS; series mostly up to 34.1 µM. The essentials:
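CYP2D6 enzyme with pro-luciferin substrate in manufacturer buffer (typically 100 mM KPO4), preincubated 15 min RT with substances (most at 19.5 nM upward); NADPH regeneration system (1x) started 30–45 min RT reaction; P450-Glo luminescence read after 30 min; quinidine as intraplate control.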

Experiment [15] has as its target Cytochrome P450 2C9 (Homo sapiens) (UniProt P11712). In words: qHTS for inhibitors of CYP2C9 against the NCATS DSHEA and TCM libraries (AID 1919973).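 Also: luminogenic pro-luciferin CYP2C9 substrate turned into luciferin with NADPH regeneration; % is scaled to controls: 0 for no effect and ±100 for the full control effect.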 As to conditions: recombinant CYP2C9 enzyme activity, luminescence; series mostly up to 34.1 µM. The essentials:
as §2

Experiment [16] concerns the target Cytochrome P450 2C19 (Homo sapiens) (UniProt P33261). The experiment is described as follows: qHTS for inhibitors of CYP2C19 against the NCATS DSHEA and TCM libraries (AID 1919974).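 Also: luminescence from luciferin released by CYP2C19 oxidation of a pro-luciferin substrate; % is scaled to controls: 0 for no effect and ±100 for the full control effect.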 As to conditions: CYP2C19 enzyme inhibition, luminescence qHTS; series mostly up to 34.1 µM. The essentials:
as §2

A short description of experiment [17]: KB-3-1 P-gp reporter qHTS against the NCATS DSHEA and TCM libraries (AID 1919975). Also: 0% is about no effect. The conditions noted are these: KB-3-1 parental cells, CellTiter-Glo luminescence viability, 72 h; series mostly up to 26.1 µM. The essentials:
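KB-3-1 parental line, 1536-well qHTS: cells seeded, ~4 h attachment, pintool compound addition, ~72 h at 37C, then CellTiter-Glo, 30 min RT, luminescence. Concentration-response format.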

Experiment [18] has as its target Cytochrome P450 1A2 (Homo sapiens) (UniProt P05177). The experiment is described as follows: qHTS for inhibitors of CYPIA2 against the NCATS DSHEA and TCM libraries (AID 1919976). As to conditions: recombinant CYP1A2 enzyme activity, luminescence; series mostly up to 37 µM. In outline: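 Enzyme and pro-luciferin substrate, or substrate alone as no-enzyme background, are pre-incubated with test samples for 15 min at room temperature. NADPH regeneration system (1x final) initiates a 30-45 min dark reaction; luciferase detection reagent follows before luminescence reading.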

Experiment [19] is described as follows: qHTS Counterscreen for compound interference against the NCATS DSHEA and TCM libraries (AID 1919978).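 Also: compounds preincubated with 1 µM D-luciferin or buffer before detection reagent; % of control where 0% means no effect.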 As to conditions: firefly luciferase detection reagent interference, luminescence. In outline: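 Compounds, titrated from 19.5 nM to 39.8 uM final, were pinned onto 1 uM D-luciferin or plain 100 mM potassium phosphate. After 15 min at room temperature, luciferin detection reagent was added for 30 min before the luminescence read.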

Experiment [20] is described as follows: Dual reporter qHTS for agonist of Pregnane X Receptor (hPXR) against the NCATS DSHEA and TCM libraries: Fluorescence readout (AID 1920058). Also: 0% is about no effect. As to conditions: PXR dual reporter cells; series mostly up to 40 µM. The essentials: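 Cells were plated at 2000 per well and allowed to attach for 5 h. Test substances were pinned in and incubated roughly 24 h. CellTiter-Fluor was then added and fluorescence measured after 1 h.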

Sequence of Phenylethanolamine N-methyltransferase (Homo sapiens) (P11086 whole entry, looked up): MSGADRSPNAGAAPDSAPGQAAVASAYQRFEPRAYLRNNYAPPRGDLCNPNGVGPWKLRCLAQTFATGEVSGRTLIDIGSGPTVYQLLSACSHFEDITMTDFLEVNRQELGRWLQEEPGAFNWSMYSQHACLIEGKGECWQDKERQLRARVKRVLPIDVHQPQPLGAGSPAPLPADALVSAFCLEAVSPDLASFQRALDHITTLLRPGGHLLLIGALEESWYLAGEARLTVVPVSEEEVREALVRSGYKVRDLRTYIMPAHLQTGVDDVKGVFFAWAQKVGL
Sequence of Glutathione peroxidase 1 (Homo sapiens) (P07203 whole entry, looked up): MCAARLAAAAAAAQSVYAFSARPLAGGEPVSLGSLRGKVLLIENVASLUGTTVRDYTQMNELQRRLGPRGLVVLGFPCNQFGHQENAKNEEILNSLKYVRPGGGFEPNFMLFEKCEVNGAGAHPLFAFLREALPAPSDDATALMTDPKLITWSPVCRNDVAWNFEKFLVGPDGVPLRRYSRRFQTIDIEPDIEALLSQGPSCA
Sequence of Metallo-beta-lactamase type 2 (Klebsiella pneumoniae) (C7C422 whole entry, looked up): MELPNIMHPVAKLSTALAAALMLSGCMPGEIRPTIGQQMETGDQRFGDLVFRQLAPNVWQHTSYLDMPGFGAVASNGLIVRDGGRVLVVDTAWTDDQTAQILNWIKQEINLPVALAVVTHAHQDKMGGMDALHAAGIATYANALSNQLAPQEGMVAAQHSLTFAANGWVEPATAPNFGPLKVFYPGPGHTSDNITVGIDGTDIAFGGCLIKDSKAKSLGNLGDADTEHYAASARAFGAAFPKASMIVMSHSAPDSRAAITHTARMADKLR
Sequence of Phospholipid hydroperoxide glutathione peroxidase GPX4 (Homo sapiens) (P36969 whole entry, looked up): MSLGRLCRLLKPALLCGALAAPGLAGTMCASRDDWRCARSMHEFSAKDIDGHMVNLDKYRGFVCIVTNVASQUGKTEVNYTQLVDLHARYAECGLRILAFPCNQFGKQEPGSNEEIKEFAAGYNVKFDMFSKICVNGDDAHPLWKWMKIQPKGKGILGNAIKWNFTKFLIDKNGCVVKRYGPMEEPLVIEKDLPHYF
Sequence of Nicotinamide N-methyltransferase (Homo sapiens) (P40261 whole entry, looked up): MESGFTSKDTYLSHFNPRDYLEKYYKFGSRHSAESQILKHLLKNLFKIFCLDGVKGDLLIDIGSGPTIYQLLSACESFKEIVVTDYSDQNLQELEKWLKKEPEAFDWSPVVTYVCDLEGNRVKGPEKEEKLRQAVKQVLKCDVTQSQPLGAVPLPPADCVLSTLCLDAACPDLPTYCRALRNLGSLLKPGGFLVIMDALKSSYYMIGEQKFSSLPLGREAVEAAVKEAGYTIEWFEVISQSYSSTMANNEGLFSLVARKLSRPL
Sequence of Nuclear receptor subfamily 1 group I member 3 (Homo sapiens) (Q14994 whole entry, looked up): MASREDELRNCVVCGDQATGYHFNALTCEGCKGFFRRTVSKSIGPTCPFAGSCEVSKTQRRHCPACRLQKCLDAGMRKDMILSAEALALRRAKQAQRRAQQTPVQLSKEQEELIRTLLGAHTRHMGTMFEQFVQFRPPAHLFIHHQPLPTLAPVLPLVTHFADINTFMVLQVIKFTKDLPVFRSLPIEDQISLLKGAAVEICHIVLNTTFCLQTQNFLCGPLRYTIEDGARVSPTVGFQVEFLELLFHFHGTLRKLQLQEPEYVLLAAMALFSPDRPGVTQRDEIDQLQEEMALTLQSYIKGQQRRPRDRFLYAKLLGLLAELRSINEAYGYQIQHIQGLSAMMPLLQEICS
Sequence of Cytochrome P450 2D6 (Homo sapiens) (P10635 whole entry, looked up): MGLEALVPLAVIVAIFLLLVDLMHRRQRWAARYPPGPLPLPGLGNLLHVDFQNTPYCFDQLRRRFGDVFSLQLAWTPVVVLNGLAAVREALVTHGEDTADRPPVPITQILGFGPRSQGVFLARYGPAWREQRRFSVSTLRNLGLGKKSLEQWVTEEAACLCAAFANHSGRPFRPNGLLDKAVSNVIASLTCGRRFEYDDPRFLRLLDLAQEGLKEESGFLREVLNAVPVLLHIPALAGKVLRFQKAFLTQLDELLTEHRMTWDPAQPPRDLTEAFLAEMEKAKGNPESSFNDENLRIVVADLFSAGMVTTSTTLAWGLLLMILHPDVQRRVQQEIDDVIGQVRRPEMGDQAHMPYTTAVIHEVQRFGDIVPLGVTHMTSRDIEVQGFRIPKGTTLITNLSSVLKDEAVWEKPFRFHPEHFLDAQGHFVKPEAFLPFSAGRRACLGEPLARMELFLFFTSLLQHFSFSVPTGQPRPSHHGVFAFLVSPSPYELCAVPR
Sequence of Cytochrome P450 2C19 (Homo sapiens) (P33261 whole entry, looked up): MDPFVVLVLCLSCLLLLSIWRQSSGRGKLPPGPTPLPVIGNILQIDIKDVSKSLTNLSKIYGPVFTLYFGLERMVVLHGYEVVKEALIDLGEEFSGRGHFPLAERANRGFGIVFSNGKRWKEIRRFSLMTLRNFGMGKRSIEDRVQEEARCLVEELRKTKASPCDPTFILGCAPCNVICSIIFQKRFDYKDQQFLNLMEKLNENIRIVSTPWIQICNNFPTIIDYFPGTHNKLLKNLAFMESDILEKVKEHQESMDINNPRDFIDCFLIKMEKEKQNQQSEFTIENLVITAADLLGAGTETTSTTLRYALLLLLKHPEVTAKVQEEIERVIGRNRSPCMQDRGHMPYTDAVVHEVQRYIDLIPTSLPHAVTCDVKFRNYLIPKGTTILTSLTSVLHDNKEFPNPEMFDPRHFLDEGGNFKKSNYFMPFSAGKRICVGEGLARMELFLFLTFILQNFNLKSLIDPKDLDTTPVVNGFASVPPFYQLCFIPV
Sequence of Cytochrome P450 2C9 (Homo sapiens) (P11712 whole entry, looked up): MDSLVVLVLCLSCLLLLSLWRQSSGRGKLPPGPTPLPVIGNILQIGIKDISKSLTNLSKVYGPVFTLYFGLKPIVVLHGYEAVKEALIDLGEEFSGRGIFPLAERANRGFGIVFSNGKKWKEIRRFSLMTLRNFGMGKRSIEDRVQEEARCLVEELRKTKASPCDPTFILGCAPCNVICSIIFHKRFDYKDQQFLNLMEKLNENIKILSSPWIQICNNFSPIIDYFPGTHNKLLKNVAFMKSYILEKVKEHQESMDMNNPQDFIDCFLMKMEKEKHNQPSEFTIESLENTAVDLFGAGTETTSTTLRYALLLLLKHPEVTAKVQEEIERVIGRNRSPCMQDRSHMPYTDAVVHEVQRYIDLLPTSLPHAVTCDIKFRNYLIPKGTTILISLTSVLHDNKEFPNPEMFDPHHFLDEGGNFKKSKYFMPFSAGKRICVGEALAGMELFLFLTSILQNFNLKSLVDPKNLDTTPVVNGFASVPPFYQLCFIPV
Sequence of Cytochrome P450 1A2 (Homo sapiens) (P05177 whole entry, looked up): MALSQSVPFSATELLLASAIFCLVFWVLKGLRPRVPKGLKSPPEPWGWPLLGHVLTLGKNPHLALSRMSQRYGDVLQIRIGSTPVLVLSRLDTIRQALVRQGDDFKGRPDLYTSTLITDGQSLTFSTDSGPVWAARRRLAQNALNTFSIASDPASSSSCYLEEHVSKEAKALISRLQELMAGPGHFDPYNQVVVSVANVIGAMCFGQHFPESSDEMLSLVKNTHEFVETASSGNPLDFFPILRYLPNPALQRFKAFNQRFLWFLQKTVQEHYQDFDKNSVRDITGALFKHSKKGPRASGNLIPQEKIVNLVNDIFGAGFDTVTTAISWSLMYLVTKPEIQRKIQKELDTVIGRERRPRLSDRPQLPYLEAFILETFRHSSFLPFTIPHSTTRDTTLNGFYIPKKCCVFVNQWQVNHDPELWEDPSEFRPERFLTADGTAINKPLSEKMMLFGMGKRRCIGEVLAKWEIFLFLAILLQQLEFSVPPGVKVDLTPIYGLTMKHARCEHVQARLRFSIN
Sequence of Cytochrome P450 3A4 (Homo sapiens) (P08684 whole entry, looked up, canonical isoform): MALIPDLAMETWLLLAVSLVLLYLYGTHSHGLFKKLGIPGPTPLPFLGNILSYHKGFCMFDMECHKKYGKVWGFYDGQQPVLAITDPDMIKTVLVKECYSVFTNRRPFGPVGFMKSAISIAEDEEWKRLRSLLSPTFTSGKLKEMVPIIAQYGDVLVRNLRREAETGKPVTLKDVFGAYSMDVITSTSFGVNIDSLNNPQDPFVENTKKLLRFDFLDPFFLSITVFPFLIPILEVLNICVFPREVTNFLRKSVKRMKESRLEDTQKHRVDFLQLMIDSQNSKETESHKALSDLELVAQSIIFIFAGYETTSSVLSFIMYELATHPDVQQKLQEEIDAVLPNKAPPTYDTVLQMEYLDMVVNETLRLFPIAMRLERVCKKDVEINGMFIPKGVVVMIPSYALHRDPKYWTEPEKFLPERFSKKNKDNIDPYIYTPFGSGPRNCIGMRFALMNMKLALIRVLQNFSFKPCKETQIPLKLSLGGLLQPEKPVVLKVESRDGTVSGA

As for `CC(O)C(O)[C@H]1CNc2nc(N)[nH]c(=O)c2N1` (some centres not stated), the results for the activity in experiment [1] and in [2] were -14.2% and -4.71%, respectively. The Potency result in experiment [3] and in [4] was “inactive” in each case.
Regarding `CC1CCN=C(N)S1` (configuration not stated), the values for the activity in experiment [1] and in experiment [2] were -17.8% and -0.769%, respectively. The Potency entry in [5], in [3] and in experiment [4] was “inactive” in each case.
For `C[C@H](NC(=O)/C(C#N)=C/c1ccc(O)c(O)c1)c1ccccc1`, the results for the activity in experiment [1] and in experiment [2] were -55.4% and -2.26%, respectively. The Potency result in experiment [5], in experiment [3] and in [4] was “inactive” throughout.
On to `N[C@H]1CONC1=O`, for which the outcome in experiment [6] was “inactive”. Further, the Potency entry in [5], in experiment [3] and in [4] was “inactive” throughout.
Regarding `C=CCN1CCc2c(cc(O)c(O)c2Br)[C@@H](c2ccccc2)C1`, the activity in experiment [1] was -9.94%; in experiment [2] it was -1.34%. Moreover, the Potency result in experiment [5], in [3] and in experiment [4] was “inactive” in each case.
As to `CN(C)C(=O)/N=N/C(=O)N(C)C`, the activity in experiment [1] was -6.49%; in experiment [2], -4.1%. Besides, the Potency entry in experiment [3] and in [4] was “inactive” throughout.
In the case of `CNCCc1cnc(CCC(c2ccccc2)c2ccccc2)[nH]1`, the activity is -32.7% in experiment [1] and -3.25% in experiment [2]. The Potency result in experiment [3] and in [4] was “inactive” each time.
Turning to `NC(=O)c1ccccc1`, the outcome in experiment [6] and in [7] was “inactive” throughout. The Potency result in experiment [5], in [3] and in experiment [4] was “inactive” in each case.
On to `CCCn1c(=O)c(C)cn2nc(N)nc12`, for which the Potency entry in [5] and in [3] was “inactive” in each case.
As for `C[C@@]1(C2CCCC2)Cc2cc(OCC(=O)O)c(Cl)c(Cl)c2C1=O`, the activity in experiment [1] was -45.2%; in experiment [2], 5.32%. The Potency entry in experiment [5], in experiment [3] and in [4] was “inactive” each time.
Regarding `C=CCN1CCc2cc(O)c(O)cc2C(c2ccccc2)C1` (configuration not stated), the figures for the activity in experiment [1] and in experiment [2] were -4.37% and -2.84%, respectively. Moreover, the Potency result in experiment [5], in [3] and in [4] was “inactive” each time.
On to `O=C(O)C1=CC(=C(c2ccc(O)c(C(=O)O)c2)c2ccc(O)c(C(=O)O)c2)C=CC1=O`, for which the values for the activity in experiment [1] and in experiment [2] were -4.1% and 2.52%, respectively. The Potency in [5] is 1.26 µM (active).
As for `Brc1c(Br)c(Br)c2[nH]cnc2c1Br`, the activity in experiment [1] is -40.5%; in experiment [2], -39.7%. The Potency entry in experiment [5], in experiment [3] and in experiment [4] was “inactive” in each case.
Consider `CCN(CC)CCCCCCCCOC(=O)c1cc(OC)c(OC)c(OC)c1`, for which the activity in experiment [1] is -0.607%; in experiment [2] it was 0.819%. For the same molecule, the Potency entry in [5], in experiment [3] and in experiment [4] was “inactive” each time.
As to `C=C1C[C@@]23CC[C@H]4[C@@](C)(CCC[C@@]4(C)C(=O)OC4OC(CO)C(O)C(O)C4O)[C@@H]2CC[C@]1(OC1OC(CO)C(O)C(O)C1OC1OC(CO)C(O)C(O)C1O)C3` (some centres not stated), the outcome in experiment [8], in experiment [9], in [10], in experiment [11], in [12] and in experiment [13] was “inactive” in each case. The outcome in experiment [14], in experiment [15], in experiment [16], in experiment [17], in [18] and in experiment [20] was “inactive” in each case. The Potency result in experiment [5], in experiment [3] and in [4] was “inactive” throughout. Moreover, in [19], the max response is 4.65% (inactive).
As for `N#C/C(=C\c1ccc(O)c(O)c1)C(=O)NCCCNC(=O)/C(C#N)=C/c1ccc(O)c(O)c1`, the results for the activity in experiment [1] and in experiment [2] were -44.4% and -72.8%, respectively. In addition, the Potency entry in experiment [5], in experiment [3] and in experiment [4] was “inactive” in each case.
